According to PubChem BioAssay AID1159580 (chemical genetic matrix, 2015):
Among all 5,500 compounds or so, about 2,000 (36%) were called active. Another 18% or so got no clear call; they are omitted. Rule as the data show it: active = normalized growth mostly below about 0.91 (no sharp cut-off); inconclusive = no clear call, values can overlap the other calls; inactive = mostly above about 0.92. The list shows a part of the results.

Experiment: chemical genetic growth profiling, strain panel (AID 1159580);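 also: tested at 20 µM; growth read once vehicle control cultures reached saturation at 30 °C; 1 = growth at the plate median or of vehicle wells; lower values mean less growth of the strain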
Conditions: growth OD
[1] = S. cerevisiae deletion strains, locus YGR078C, strain PAC10, stronger effect = lower value
[2] = S. cerevisiae deletion strains, locus YMR263W, strain SAP30, stronger effect = lower value
[3] = S. cerevisiae deletion strains, locus YMR307W, strain GAS1, stronger effect = lower value
[4] = S. cerevisiae deletion strains, locus YNL322C, strain KRE1, stronger effect = lower value
[5] = S. cerevisiae deletion strains, locus YPL241C, strain CIN2, stronger effect = lower value
[6] = S. cerevisiae deletion strains, locus YDL101C, strain DUN1, stronger effect = lower value
[7] = S. cerevisiae deletion strains, locus YHR030C, strain SLT2, stronger effect = lower value

Measured: normalized growth

CCCc1c(-c2ccc(O)cc2)nn(-c2ccc(O)cc2)c1-c1ccc(O)cc1
inactive: S. cerevisiae deletion strains, locus YAL040C, strain CLN3, stronger effect = lower value 0.985 | S. cerevisiae deletion strains, locus YCL061C, strain MRC1 (second series), stronger effect = lower value 0.999 | S. cerevisiae deletion strains, locus YDR363W, strain ESC2, stronger effect = lower value 0.994 | S. cerevisiae deletion strains, locus YER002W, strain NOP16, stronger effect = lower value 1 | [1] 1 | [2] 0.995 | [3] 1.01 | S. cerevisiae deletion strains, locus YNL175C, strain NOP13, stronger effect = lower value 1.02 | S. cerevisiae deletion strains, locus YNL197C, strain WHI3, stronger effect = lower value 1.01 | S. cerevisiae deletion strains, locus YNL224C, strain SQS1, stronger effect = lower value 1 | [4] 0.988 | S. cerevisiae deletion strains, locus YOR083W, strain WHI5 (second series), stronger effect = lower value 0.948 | [5] 0.991

O=C1CCc2cccc3cccc1c23
active: S. cerevisiae deletion strains, locus YLR039C, strain RIC1, stronger effect = lower value 0.679 | S. cerevisiae deletion strains, locus YLR085C, strain ARP6, stronger effect = lower value 0.764 | S. cerevisiae deletion strains, locus YLR262C, strain YPT6, stronger effect = lower value 0.672
inactive: S. cerevisiae deletion strains, locus YAL013W, strain DEP1, stronger effect = lower value 0.963 | S. cerevisiae deletion strains, locus YBR229C, strain ROT2, stronger effect = lower value 0.984 | [6] 0.932 | S. cerevisiae deletion strains, locus YDR150W, strain NUM1, stronger effect = lower value 0.966 | S. cerevisiae deletion strains, locus YEL061C, strain CIN8, stronger effect = lower value 0.954 | [1] 0.962 | [7] 0.769 | S. cerevisiae deletion strains, locus YHR087W, strain rtc3, stronger effect = lower value 1.01 | S. cerevisiae deletion strains, locus YJL187C, strain SWE1, stronger effect = lower value 0.981 | S. cerevisiae deletion strains, locus YJR043C, strain POL32, stronger effect = lower value 0.988 | S. cerevisiae deletion strains, locus YJR075W, strain HOC1, stronger effect = lower value 0.997 | S. cerevisiae deletion strains, locus YLR058C, strain SHM2 (second series), stronger effect = lower value 0.982 | S. cerevisiae deletion strains, locus YML094W, strain GIM5, stronger effect = lower value 0.921 | S. cerevisiae deletion strains, locus YMR219W, strain ESC1, stronger effect = lower value 0.988 | [2] 0.969 | [3] 1.03 | S. cerevisiae deletion strains, locus YNL153C, strain GIM3, stronger effect = lower value 0.934 | S. cerevisiae deletion strains, locus YNL298W, strain CLA4 (second series), stronger effect = lower value 0.906 | [4] 0.957 | S. cerevisiae deletion strains, locus YNR030W, strain Alg12, stronger effect = lower value 0.927 | S. cerevisiae deletion strains, locus YPL055C, strain LGE1, stronger effect = lower value 1 | [5] 0.933 | S. cerevisiae deletion strains, locus YPR135W, strain CTF4, stronger effect = lower value 0.713 | S. cerevisiae strains, strain wild type, stronger effect = lower value 0.949

Cc1cccc(N=NC(C(=O)C(F)(F)F)=C(O)c2cccs2)c1
active: S. cerevisiae deletion strains, locus YLR113W, strain HOG1, stronger effect = lower value 0.713 | S. cerevisiae deletion strains, locus YPL256C, strain CLN2, stronger effect = lower value 0.777
inactive: S. cerevisiae deletion strains, locus YAR019C, strain CDC15, stronger effect = lower value 0.995 | S. cerevisiae deletion strains, locus YBL105C, strain PKC1, stronger effect = lower value 0.985 | S. cerevisiae deletion strains, locus YBR135W, strain CKS1, stronger effect = lower value 0.987 | S. cerevisiae deletion strains, locus YBR136W, strain MEC1, stronger effect = lower value 0.993 | S. cerevisiae deletion strains, locus YBR160W, strain CDC28, stronger effect = lower value 0.996 | S. cerevisiae deletion strains, locus YDL017W, strain CDC7, stronger effect = lower value 0.986 | S. cerevisiae deletion strains, locus YDL028C, strain MPS1, stronger effect = lower value 0.996 | [6] 0.988 | S. cerevisiae deletion strains, locus YDL108W, strain KIN28, stronger effect = lower value 0.984 | S. cerevisiae deletion strains, locus YDL132W, strain cdc53, stronger effect = lower value 0.978 | S. cerevisiae deletion strains, locus YDL214C, strain PRR2, stronger effect = lower value 0.975 | S. cerevisiae deletion strains, locus YDR052C, strain DBF4, stronger effect = lower value 0.99 | S. cerevisiae deletion strains, locus YDR054C, strain cdc34, stronger effect = lower value 0.976 | S. cerevisiae deletion strains, locus YDR226W, strain ADK1, stronger effect = lower value 0.992 | S. cerevisiae deletion strains, locus YDR477W, strain SNF1, stronger effect = lower value 0.975 | S. cerevisiae deletion strains, locus YER123W, strain YCK3, stronger effect = lower value 0.979 | S. cerevisiae deletion strains, locus YER133W, strain GLC7, stronger effect = lower value 0.975 | S. cerevisiae deletion strains, locus YFL009W, strain cdc4, stronger effect = lower value 0.988 | S. cerevisiae deletion strains, locus YFL029C, strain CAK1, stronger effect = lower value 0.993 | S. cerevisiae deletion strains, locus YFR003C, strain YPI1, stronger effect = lower value 0.99 | S. cerevisiae deletion strains, locus YFR019W, strain FAB1, stronger effect = lower value 0.992 | S. cerevisiae deletion strains, locus YFR028C, strain CDC14, stronger effect = lower value 0.983 | S. cerevisiae deletion strains, locus YGR040W, strain KSS1, stronger effect = lower value 0.974 | S. cerevisiae deletion strains, locus YGR052W, strain FMP48, stronger effect = lower value 0.927 | S. cerevisiae deletion strains, locus YGR092W, strain DBF2, stronger effect = lower value 0.946 | [7] 0.876 | S. cerevisiae deletion strains, locus YHR079C, strain IRE1, stronger effect = lower value 0.749 | S. cerevisiae deletion strains, locus YHR082C, strain KSP1, stronger effect = lower value 1.07 | S. cerevisiae deletion strains, locus YHR205W, strain SCH9, stronger effect = lower value 0.985 | S. cerevisiae deletion strains, locus YIL147C, strain SLN1, stronger effect = lower value 0.988 | S. cerevisiae deletion strains, locus YJL095W, strain BCK1, stronger effect = lower value 0.787 | S. cerevisiae deletion strains, locus YJL128C, strain PBS2, stronger effect = lower value 0.944 | S. cerevisiae deletion strains, locus YJL157C, strain FAR1, stronger effect = lower value 0.989 | S. cerevisiae deletion strains, locus YJR016C, strain ILV3, stronger effect = lower value 0.984 | S. cerevisiae deletion strains, locus YJR066W, strain TOR1 (second series), stronger effect = lower value 0.988 | S. cerevisiae deletion strains, locus YJR066W, strain TOR1, stronger effect = lower value 1.07 | S. cerevisiae deletion strains, locus YKL048C, strain ELM1, stronger effect = lower value 0.976 | S. cerevisiae deletion strains, locus YKL067W, strain YNK1, stronger effect = lower value 0.976 | S. cerevisiae deletion strains, locus YKL101W, strain HSL1, stronger effect = lower value 0.951 | S. cerevisiae deletion strains, locus YKL193C, strain SDS22, stronger effect = lower value 0.991 | S. cerevisiae deletion strains, locus YKL203C, strain TOR2, stronger effect = lower value 1.06 | S. cerevisiae deletion strains, locus YLR133W, strain CKI1, stronger effect = lower value 0.983 | S. cerevisiae deletion strains, locus YLR403W, strain SFP1, stronger effect = lower value 0.979 | S. cerevisiae deletion strains, locus YML070W, strain DAK1, stronger effect = lower value 0.973 | S. cerevisiae deletion strains, locus YMR001C, strain CDC5, stronger effect = lower value 0.979 | S. cerevisiae deletion strains, locus YMR205C, strain PFK2 (second series), stronger effect = lower value 0.984 | S. cerevisiae deletion strains, locus YMR277W, strain FCP1, stronger effect = lower value 0.989 | S. cerevisiae deletion strains, locus YNL006W, strain LST8, stronger effect = lower value 0.988 | S. cerevisiae deletion strains, locus YNL020C, strain ARK1, stronger effect = lower value 0.979 | S. cerevisiae deletion strains, locus YNL161W, strain CBK1, stronger effect = lower value 0.99 | S. cerevisiae deletion strains, locus YNL183C, strain NPR1, stronger effect = lower value 0.842 | S. cerevisiae deletion strains, locus YNL207W, strain RIO2, stronger effect = lower value 0.986 | S. cerevisiae deletion strains, locus YNL222W, strain SSU72, stronger effect = lower value 0.987 | S. cerevisiae deletion strains, locus YNL307C, strain MCK1 (second series), stronger effect = lower value 0.984 | S. cerevisiae deletion strains, locus YOL078W, strain AVO1, stronger effect = lower value 0.988 | S. cerevisiae deletion strains, locus YOL136C, strain PFK27, stronger effect = lower value 0.989 | S. cerevisiae deletion strains, locus YOR061W, strain CKA2, stronger effect = lower value 0.983 | S. cerevisiae deletion strains, locus YOR119C, strain RIO1, stronger effect = lower value 0.999 | S. cerevisiae deletion strains, locus YOR231W, strain MKK1, stronger effect = lower value 0.797 | S. cerevisiae deletion strains, locus YOR329C, strain SCD5, stronger effect = lower value 0.984 | S. cerevisiae deletion strains, locus YPL031C, strain PHO85, stronger effect = lower value 0.953 | S. cerevisiae deletion strains, locus YPL153C, strain RAD53, stronger effect = lower value 0.948 | S. cerevisiae deletion strains, locus YPL204W, strain HRR25, stronger effect = lower value 0.97 | S. cerevisiae deletion strains, locus YPL209C, strain IPL1, stronger effect = lower value 0.99 | S. cerevisiae deletion strains, locus YPR025C, strain CCL1, stronger effect = lower value 0.985 | S. cerevisiae deletion strains, locus YPR106W, strain ISR1, stronger effect = lower value 0.98 | S. cerevisiae deletion strains, locus YPR111W, strain DBF20, stronger effect = lower value 0.972 | S. cerevisiae deletion strains, strain NNK1, stronger effect = lower value 0.995 | S. cerevisiae deletion strains, strain TSCII, stronger effect = lower value 0.988
